Measurements: the supplement of paper PMC10849652
Of roughly 7,900 targets only a part is listed; those with a hit were picked by preference. About 0.6% of all pairs of compound and target were hits. Unmarked numbers belong to inactive results.

Experiments:
Experiment in all cases: log2 fold change, soluble protein after heating vs DMSO (PISA); higher = thermal stabilisation; K562 cells, 10 uM, 30 min; active = over 0.2 and 3.5 SD of the protein, either way, in both replicates (recomputed)
[1] = compound: CC[C@@H]1C(=O)N(C)c2cnc(Nc3ccc(C(=O)NC4CCN(C)CC4)cc3OC)nc2N1C1CCCC1
Procedure, shortened: (§1)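 K562 cells at 2×10^6 cells/mL were treated with 10 μM compound for 30 min. Aliquots were heated for 3 min across 48°C-58°C, pooled, and extracted in PBS with 0.5% NP-40 at 4°C; soluble protein was the supernatant after 21,000xg for 90 min. Soluble protein was quantified by TMTpro 16plex LC-MS/MS with channel sums equalised, and reported as log2 fold change in thermal stability against DMSO controls, with values from duplicates.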

[2] = compound: CC[C@@H]1C(=O)N(C)c2cnc(Nc3ccc(C(=O)N[C@H]4CC[C@H](N5CCN(CC6CC6)CC5)CC4)cc3OC)nc2N1C(C)C [volasertib]
Procedure, shortened: as §1

[3] = compound: CC[C@H](C)N1C=C(C2=C(C=C(C=C21)C3=CN=C(C=C3)N4CCNCC4)C(=O)NCC5=C(C=C(NC5=O)C)C)C
Procedure, shortened: as §1

[4] = compound: CC[C@H](C)[C@@H](C(=O)N[C@@H]([C@@H](C)O)C(=O)N[C@@H](CC(C)C)C(=O)[C@]1(CO1)C)NC(=O)[C@H]([C@@H](C)CC)N(C)C(=O)C [epoxomicin]
Procedure, shortened: as §1

[5] = compound: CCn1c(C(=O)N(C2CC2)C2CC2)cc2c3c(ncn3C)c(Nc3cc(C)n(C)n3)nc21
Procedure, shortened: as §1

[6] = compound: CCn1cc(-c2ccnc3[nH]c(-c4cccc(CN(C)C)c4)cc23)c(-c2ccc(NC(=O)N(C)C)cc2)n1
Procedure, shortened: as §1

[7] = compound: CN(C)CC(=O)Nc1ccc2[nH]c(=O)c3ccccc3c2c1
Procedure, shortened: as §1

[8] = compound: CN(CCOC1=CC=C(C=C1)C[C@H]2C(=O)NC(=O)S2)C3=CC=CC=N3 (racemic) [rosiglitazone]
Procedure, shortened: as §1

[9] = compound: CN1C2=C(C3=C1C(=O)N(N=C3)CC4=CC(=CC=C4)N)SC(=C2)S(=O)C
Procedure, shortened: as §1

[10] = compound: CN1CCC(CNc2ccc3ncc(-c4cccc(OC(F)(F)F)c4)n3n2)CC1
Procedure, shortened: as §1

UniProt Q9NQG5, sequence (Q9NQG5 whole entry, looked up): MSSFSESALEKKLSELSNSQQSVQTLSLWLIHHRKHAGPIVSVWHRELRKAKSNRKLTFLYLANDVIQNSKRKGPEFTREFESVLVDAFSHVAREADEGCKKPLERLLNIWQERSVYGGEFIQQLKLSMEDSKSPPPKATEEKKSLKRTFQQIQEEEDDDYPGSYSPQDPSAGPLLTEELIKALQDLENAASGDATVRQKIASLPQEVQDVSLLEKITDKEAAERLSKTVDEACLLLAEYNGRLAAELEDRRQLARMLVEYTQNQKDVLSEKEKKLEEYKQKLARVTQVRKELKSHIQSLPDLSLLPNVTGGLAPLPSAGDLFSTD
UniProt O14730, sequence (O14730 whole entry, looked up): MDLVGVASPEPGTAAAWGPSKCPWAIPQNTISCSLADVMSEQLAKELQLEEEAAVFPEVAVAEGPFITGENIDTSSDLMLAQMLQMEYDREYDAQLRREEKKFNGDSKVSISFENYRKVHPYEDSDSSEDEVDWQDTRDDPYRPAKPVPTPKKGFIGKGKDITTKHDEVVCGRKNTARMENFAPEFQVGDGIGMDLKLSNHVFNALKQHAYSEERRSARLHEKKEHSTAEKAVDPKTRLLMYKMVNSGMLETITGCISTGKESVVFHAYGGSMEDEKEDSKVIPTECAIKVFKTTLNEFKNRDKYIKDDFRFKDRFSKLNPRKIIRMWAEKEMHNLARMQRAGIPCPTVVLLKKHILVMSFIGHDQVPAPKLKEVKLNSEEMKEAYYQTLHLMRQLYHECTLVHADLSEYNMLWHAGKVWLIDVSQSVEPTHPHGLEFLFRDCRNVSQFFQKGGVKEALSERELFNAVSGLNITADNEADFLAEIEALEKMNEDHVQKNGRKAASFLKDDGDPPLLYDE
UniProt Q14498, sequence (Q14498 whole entry, looked up): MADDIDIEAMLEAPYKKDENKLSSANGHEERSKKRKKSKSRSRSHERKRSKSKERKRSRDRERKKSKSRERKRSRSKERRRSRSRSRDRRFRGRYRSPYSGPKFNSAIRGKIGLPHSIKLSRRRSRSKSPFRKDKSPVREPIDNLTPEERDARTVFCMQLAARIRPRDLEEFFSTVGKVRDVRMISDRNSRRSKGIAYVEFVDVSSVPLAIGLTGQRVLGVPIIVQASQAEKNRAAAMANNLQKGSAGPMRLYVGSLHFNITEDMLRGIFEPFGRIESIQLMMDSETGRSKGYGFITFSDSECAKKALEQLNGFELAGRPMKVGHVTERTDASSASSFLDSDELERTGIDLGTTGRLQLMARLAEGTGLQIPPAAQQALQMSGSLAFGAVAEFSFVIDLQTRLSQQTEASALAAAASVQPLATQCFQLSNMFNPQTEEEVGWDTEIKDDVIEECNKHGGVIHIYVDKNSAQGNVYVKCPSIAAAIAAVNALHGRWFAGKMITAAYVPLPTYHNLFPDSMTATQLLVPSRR
UniProt Q15418, sequence (Q15418 whole entry, looked up): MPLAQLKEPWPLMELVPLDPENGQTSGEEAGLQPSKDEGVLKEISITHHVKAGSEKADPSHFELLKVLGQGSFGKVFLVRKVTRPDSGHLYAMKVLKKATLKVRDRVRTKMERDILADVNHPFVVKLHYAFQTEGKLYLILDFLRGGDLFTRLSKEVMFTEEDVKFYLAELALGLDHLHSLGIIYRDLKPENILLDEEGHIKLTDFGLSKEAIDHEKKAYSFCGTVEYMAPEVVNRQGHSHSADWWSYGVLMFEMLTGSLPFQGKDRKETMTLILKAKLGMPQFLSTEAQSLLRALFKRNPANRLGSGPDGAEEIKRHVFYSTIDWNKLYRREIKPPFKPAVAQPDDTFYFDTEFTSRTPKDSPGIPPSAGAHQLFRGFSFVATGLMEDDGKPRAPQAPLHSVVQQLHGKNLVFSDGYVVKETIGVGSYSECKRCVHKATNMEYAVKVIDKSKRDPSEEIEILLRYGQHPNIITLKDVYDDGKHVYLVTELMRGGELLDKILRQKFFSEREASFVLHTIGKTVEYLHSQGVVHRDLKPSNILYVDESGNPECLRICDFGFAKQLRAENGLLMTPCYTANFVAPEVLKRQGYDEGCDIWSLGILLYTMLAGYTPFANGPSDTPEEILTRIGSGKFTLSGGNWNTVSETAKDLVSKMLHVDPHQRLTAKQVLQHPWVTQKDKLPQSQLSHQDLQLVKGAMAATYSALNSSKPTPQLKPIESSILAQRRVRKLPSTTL
UniProt Q04864, sequence (Q04864 whole entry, looked up): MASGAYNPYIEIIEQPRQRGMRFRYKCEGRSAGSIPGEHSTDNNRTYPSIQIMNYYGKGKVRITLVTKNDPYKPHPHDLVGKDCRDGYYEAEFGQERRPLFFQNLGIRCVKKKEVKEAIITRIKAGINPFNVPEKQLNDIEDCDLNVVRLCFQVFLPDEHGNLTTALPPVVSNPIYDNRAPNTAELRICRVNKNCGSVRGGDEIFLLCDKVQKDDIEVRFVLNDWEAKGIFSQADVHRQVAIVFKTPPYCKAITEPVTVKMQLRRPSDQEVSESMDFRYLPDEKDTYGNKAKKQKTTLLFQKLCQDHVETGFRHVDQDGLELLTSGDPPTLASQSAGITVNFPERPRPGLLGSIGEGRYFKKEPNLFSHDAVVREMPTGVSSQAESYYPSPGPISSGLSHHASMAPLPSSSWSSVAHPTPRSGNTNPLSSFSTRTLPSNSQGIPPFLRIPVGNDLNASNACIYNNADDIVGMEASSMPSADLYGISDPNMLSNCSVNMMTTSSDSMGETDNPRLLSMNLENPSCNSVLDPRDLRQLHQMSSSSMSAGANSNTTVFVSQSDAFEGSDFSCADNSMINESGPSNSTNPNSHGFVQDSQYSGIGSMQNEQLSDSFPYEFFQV
UniProt P35244, sequence (P35244 whole entry, looked up): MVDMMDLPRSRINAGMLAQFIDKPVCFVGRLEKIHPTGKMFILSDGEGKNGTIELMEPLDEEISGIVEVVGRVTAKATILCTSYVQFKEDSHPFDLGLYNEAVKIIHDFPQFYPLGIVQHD
UniProt O95486, sequence (O95486 whole entry, looked up): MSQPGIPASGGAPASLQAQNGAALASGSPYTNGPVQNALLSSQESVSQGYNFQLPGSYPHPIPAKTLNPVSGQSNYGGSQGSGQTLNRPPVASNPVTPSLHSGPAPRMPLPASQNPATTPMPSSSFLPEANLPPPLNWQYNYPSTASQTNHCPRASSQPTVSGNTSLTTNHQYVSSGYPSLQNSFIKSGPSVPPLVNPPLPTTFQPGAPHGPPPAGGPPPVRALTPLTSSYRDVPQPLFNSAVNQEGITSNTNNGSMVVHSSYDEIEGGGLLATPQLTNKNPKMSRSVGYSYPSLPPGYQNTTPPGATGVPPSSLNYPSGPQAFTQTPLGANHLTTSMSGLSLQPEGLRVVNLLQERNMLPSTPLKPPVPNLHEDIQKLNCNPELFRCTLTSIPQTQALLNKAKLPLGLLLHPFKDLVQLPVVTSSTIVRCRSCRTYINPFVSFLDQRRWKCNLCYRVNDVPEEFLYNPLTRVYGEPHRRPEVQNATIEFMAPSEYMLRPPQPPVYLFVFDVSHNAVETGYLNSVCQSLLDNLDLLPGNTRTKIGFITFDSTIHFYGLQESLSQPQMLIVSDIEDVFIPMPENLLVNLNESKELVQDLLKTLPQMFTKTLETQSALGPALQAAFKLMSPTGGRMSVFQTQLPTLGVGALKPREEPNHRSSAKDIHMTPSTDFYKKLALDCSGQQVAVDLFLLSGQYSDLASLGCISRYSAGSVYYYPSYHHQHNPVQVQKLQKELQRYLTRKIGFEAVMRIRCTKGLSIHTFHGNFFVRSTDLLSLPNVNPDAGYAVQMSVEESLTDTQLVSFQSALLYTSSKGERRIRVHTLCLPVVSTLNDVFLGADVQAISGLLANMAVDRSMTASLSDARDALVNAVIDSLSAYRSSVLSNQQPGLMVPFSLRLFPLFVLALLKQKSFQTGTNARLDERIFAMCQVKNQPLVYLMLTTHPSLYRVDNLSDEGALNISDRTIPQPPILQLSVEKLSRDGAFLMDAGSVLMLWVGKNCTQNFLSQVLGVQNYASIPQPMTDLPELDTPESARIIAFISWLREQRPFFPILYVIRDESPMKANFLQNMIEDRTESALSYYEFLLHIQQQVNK
UniProt Q5T8P6, sequence (Q5T8P6 whole entry, looked up): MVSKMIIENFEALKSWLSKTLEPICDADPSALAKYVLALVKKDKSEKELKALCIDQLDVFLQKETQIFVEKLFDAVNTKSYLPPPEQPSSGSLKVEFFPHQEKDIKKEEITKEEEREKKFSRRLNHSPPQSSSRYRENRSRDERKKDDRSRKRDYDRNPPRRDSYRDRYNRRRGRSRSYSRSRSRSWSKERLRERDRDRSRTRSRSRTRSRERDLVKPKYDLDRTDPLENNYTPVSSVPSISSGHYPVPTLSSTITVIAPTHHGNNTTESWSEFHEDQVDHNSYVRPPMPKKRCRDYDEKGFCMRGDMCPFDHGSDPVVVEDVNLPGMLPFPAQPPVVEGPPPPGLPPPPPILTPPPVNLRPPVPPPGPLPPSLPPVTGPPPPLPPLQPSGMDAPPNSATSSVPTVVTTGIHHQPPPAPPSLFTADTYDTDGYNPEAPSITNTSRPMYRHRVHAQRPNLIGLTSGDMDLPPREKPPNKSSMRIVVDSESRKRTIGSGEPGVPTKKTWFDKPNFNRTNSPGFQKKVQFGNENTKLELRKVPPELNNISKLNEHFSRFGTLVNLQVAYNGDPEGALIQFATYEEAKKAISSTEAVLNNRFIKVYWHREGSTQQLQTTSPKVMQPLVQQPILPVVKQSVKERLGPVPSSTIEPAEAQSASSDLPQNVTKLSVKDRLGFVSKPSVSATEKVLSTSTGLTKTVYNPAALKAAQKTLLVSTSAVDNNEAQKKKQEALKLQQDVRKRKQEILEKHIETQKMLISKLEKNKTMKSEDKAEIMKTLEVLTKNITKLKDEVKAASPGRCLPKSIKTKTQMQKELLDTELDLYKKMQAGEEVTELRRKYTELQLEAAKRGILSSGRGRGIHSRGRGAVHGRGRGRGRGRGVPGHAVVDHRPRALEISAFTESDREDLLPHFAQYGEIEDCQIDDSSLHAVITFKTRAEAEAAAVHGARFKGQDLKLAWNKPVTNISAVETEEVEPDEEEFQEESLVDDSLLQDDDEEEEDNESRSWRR

| Target | log2 fold change [1] | log2 fold change [2] | log2 fold change [3] | log2 fold change [4] | log2 fold change [5] | log2 fold change [6] | log2 fold change [7] | log2 fold change [8] | log2 fold change [9] | log2 fold change [10] |
| --- | --- | --- | --- | --- | --- | --- | --- | --- | --- | --- |
| RPTOR (UniProt Q8N122) | -0.116 | -0.237 (active) | 0.064 | 0.034 | 0.001 | -0.08 | 0.03 | 0.034 | -0.037 | -0.197 |
| SCD (UniProt O00767) | 0 | 0.009 | -0.063 | 0.109 | 0.103 | 0.036 | 0.008 | -0.023 | 0.025 | 0.095 |
| RABGAP1L isoform 3 (UniProt Q5R372) | -0.046 | -0.107 | 0.053 | 0.08 | -0.028 | -0.034 | -0.011 | -0.026 | 0.02 | 0.025 |
| SEC24A (UniProt O95486) | -0.077 | -0.253 (active) | 0.018 | 0.055 | -0.05 | 0.003 | 0.065 | 0.051 | -0.054 | -0.029 |
| SFXN5 (UniProt Q8TD22) | 0.048 | -0.034 | 0.022 | -0.009 | -0.012 | -0.039 | 0.006 | 0.007 | -0.209 | 0.063 |
| RBM27 (UniProt Q9P2N5) | -0.141 | -0.296 (active) | 0.014 | 0.014 | -0.11 | 0.001 | 0.027 | 0.055 | -0.013 | -0.068 |
| RPS6KA1 isoform 2 (UniProt Q15418) | -0.223 | -0.212 | 0.053 | 0.071 | 0.127 | -0.146 | 0.026 | 0.044 | -0.032 | -0.438 (active) |
| RBM26 isoform 2 (UniProt Q5T8P6) | -0.207 | -0.299 | 0.151 | 0.098 | -0.061 | -0.069 | 0.072 | 0.094 | -0.011 | -0.177 |
| RDH10 (UniProt Q8IZV5) | 0.068 | 0.037 | 0.034 | -0.026 | -0.056 | 0.021 | -0.006 | 0.021 | -0.19 | 0.09 |
| RPS3A (UniProt P61247) | 0.133 | 0.339 | 0.02 | -0.124 | 0.028 | 0.114 | -0.063 | -0.064 | 0.138 | 0.105 |
| RPS6KA2 isoform 2 (UniProt Q15349) | -0.136 | -0.179 | 0.034 | 0.041 | 0.133 | -0.126 | 0.025 | 0.072 | -0.038 | -0.313 |
| RRAGB (UniProt Q5VZM2) | 0 | 0.011 | -0.017 | 0.047 | 0.015 | -0.041 | -0.027 | -0.015 | -0.022 | -0.191 |
| RIOK2 (UniProt Q9BVS4) | 0.133 | 0.267 | 0.015 | -0.032 | 0.019 | -0.013 | -0.038 | 0.014 | 0.085 | 0.202 |
| RIOK3 (UniProt O14730) | 0.084 | 0.04 | -0.01 | 0.072 | 0.001 | -0.053 | -0.011 | 0.024 | -0.023 | -0.041 |
| SERPINA7 (UniProt P05543) | 0.055 | 0.309 | 0.044 | -0.68 (active) | 0.073 | 0.036 | -0.123 | -0.014 | 0.255 | 0.279 |
| RPA3 (UniProt P35244) | -0.006 | -0.056 | -0.002 | 0.06 | 0.021 | -0.044 | 0.163 | 0.003 | -0.054 | 0.039 |
| SETMAR (UniProt Q53H47) | -0.071 | -0.045 | 0.058 | 0.045 | -0.047 | 0.015 | 0.012 | 0.005 | -0.045 | 0.108 |
| RTF2 (UniProt Q9BY42) | -0.18 | -0.45 (active) | 0.003 | 0.118 | -0.049 | 0.012 | 0.005 | -0.055 | -0.017 | 0.161 |
| REL (UniProt Q04864) | 0.045 | -0.176 | -0.022 | 0.043 | -0.062 | 0.159 | 0.003 | 0.063 | 0.011 | 0.141 |
| RPS21 (UniProt P63220) | 0.089 | 0.238 (active) | -0.04 | 0.028 | 0.028 | 0.055 | -0.045 | -0.019 | -0.004 | 0.073 |
| RBM39 (UniProt Q14498) | -0.183 | -0.487 (active) | 0.038 | -0.027 | -0.057 | 0.079 | 0.013 | 0.025 | 0.071 | -0.045 |
| RPA1 (UniProt P27694) | -0.108 | -0.326 (active) | 0.083 | 0.09 | -0.028 | -0.02 | 0.044 | 0.063 | -0.048 | -0.079 |
| RAB3GAP2 (UniProt Q9H2M9) | -0.101 | -0.358 | 0.044 | 0.022 | -0.041 | 0.088 | 0.04 | 0.053 | 0.133 | -0.132 |
| REEP4 (UniProt Q9H6H4) | -0.023 | -0.043 | -0.011 | -0.08 | 0.024 | 0.051 | -0.015 | -0.033 | 0.079 | -0.134 |
| RPS16 (UniProt P62249) | 0.125 | 0.388 | 0.044 | -0.118 | 0.026 | 0.124 | -0.085 | -0.072 | 0.112 | 0.1 |
| SENP6 (UniProt Q9GZR1) | -0.086 | -0.07 | -0.044 | -0.039 | 0.029 | -0.022 | -0.017 | 0.004 | -0.014 | -0.038 |
| RPRD1B (UniProt Q9NQG5) | -0.057 | -0.245 (active) | 0.077 | 0.075 | 0.009 | -0.005 | 0 | 0.052 | -0.059 | -0.077 |
| SASH1 (UniProt O94885) | -0.136 | -0.308 (active) | 0.044 | -0.075 | -0.012 | 0.027 | 0.042 | 0.044 | 0.054 | -0.29 |
| ROR2 (UniProt Q01974) | -0.107 | -0.123 | 0.129 | 0.035 | -0.012 | -0.015 | -0.01 | 0.036 | -0.069 | -0.089 |
| SCAF11 (UniProt Q99590) | 0.145 | 0.153 | -0.092 | -0.074 | -0.007 | 0.176 | -0.142 | -0.04 | 0.148 | 0.25 |
